# Bioassay records deposited in PubChem by National Center for Advancing Translational Sciences (NCATS).
# Compounds with a hit are over-represented: about 6% of the library has one in this group of screens.
# Tau fluor counter: counter-screen for tau fibril formation inhibitors. actives 0.93% (n = 280,000). AID 1463. tau K18 P301L Alexa594 fluorescence, heparin fibrillization. Potency, µM (top dose mostly 57.7 µM), for inactives: at the highest dose activity change, negative = decrease; also: nearly all actives have a fitted effect of over 55% in size
#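 Human K18 P301L tau (15 uM unlabeled plus 0.24 uM Alexa 594-labeled, final) in 100 mM sodium acetate pH 7 was mixed with compound and 20 uM heparin and incubated 6 hr at 37 C.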
# PLK1 PBD block: blocks phosphopeptide binding to human PLK1 polo-box domain; P53350; Plk1 PBD binding of FITC phosphopeptide, fluorescence polarization; Potency, µM, without a hit: max response, negative = inhibition, hits mostly inhibitors; actives 2.8% (n = 360,000); also: series mostly up to about 57 µM; nearly all actives have a fitted effect of over 65% in size
# Target sequence (P53350 whole entry, looked up, the tested form may be a part): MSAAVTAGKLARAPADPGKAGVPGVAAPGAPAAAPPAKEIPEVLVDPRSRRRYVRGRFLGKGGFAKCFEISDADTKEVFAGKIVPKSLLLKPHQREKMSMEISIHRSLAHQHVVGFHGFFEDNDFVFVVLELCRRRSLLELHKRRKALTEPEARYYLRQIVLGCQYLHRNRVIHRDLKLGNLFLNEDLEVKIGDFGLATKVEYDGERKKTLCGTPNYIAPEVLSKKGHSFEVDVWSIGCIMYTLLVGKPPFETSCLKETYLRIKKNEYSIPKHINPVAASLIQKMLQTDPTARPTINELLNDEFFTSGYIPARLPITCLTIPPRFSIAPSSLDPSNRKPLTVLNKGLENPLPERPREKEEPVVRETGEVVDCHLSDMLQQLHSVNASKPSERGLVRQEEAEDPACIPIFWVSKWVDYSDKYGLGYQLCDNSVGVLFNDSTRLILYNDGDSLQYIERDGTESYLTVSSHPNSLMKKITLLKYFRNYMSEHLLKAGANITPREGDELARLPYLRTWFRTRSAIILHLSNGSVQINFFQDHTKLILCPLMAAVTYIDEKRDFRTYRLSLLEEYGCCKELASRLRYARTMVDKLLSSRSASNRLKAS
# Sfp PPTase inh: inhibitors of Bacillus subtilis Sfp phosphopantetheinyl transferase. Q9F4F7. AID 1490. actives 3.5% (n = 310,000). Potency, µM, for the others: largest response in the series, negative = inhibition, hits mostly inhibitors. Biochemical Sfp PPTase activity, qHTS;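 also: the enzyme is Sfp with the accession as filed and its product quenches rhodamine fluorescence; 0% = enzyme reaction without inhibitor and -100% = no enzyme wells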
#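 Compounds were incubated with enzyme (final 15 nM) for 15 min at room temperature before substrate addition started the reaction. Fluorescence at 525 nm excitation, 598 nm emission was recorded immediately and after 30 minutes.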
# Tau fibril ThT: blocks human tau fibril formation measured by thioflavin T; P10636; actives 2.1% (n = 270,000); recombinant tau K18 P301L (four-repeat tau fragment), heparin-induced fibrillization, ThT fluorescence; AID 1460; Potency, µM (titrated, usually from 57.4 µM), for inactives: at the highest dose activity, negative = inhibition, hits mostly inhibitors; also: nearly all actives have a fitted effect of over 55% in size
# Target sequence (P10636 561-689 P618L limits assumed): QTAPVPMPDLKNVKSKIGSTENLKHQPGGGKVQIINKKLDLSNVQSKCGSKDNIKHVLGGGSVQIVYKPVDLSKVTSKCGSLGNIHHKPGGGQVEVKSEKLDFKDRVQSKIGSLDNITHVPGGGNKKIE
#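 Tau K18 P301L fragment (15 uM unlabeled plus 0.24 uM Alexa 594-labeled) in 100 mM sodium acetate pH 7 with compound, fibrillization induced by 20 uM heparin for 6 hr at 37 C. Thioflavin T (30 uM) added, fluorescence read after 1 hr (ex 450, em 510 nm).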
# Tau fibril FP: blocks human tau fibril formation measured by polarization; AID 1468; P10636; actives 0.39% (n = 280,000); K18 P301L tau heparin fibrillization, Alexa594 FP, 6 h; Potency, µM (doses to about 57.7 µM), for the others: top-dose activity, negative = inhibition, hits mostly inhibitors; also: nearly all actives have a fitted effect of over 55% in size
#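 Recombinant K18 P301L […], labeled with Alexa 594 at 0.24 uM over 15 uM unlabeled; heparin inducer 20 uM final; 37 C, 6 hr; FP endpoint.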
# VDR inhibitor: inhibitors of human vitamin D receptor | VDR-SRC2-3 peptide fluorescence polarization, 2 h | Potency, µM, without a hit: max response, negative = inhibition, most hits filed as inhibitors | actives 0.93% (n = 400,000) | P11473
#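 Compounds are added to VDR with labelled SRC2-3 coactivator peptide and held 2 h at room temperature. Inhibition of the VDR–peptide interaction is then read as a change in fluorescence polarization.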
# An asterisk follows results filed as active; ? = inconclusive; . = no result given; [ ] = remark or other dose. Calls follow the shape of the dose curve; as a rule, active = well fitted curve in the direction sought with a large enough effect; inconclusive = small, poorly fitted or top-dose-only effect, or another doubt; inactive = no such curve, though single readings can be large; an effect the other way counts as inactive or inconclusive. Unless noted, % is scaled to controls: 0 for no effect and ±100 for the full control effect; potency is read from the fitted curve at half-maximal effect.
SMILES,Tau fluor counter,PLK1 PBD block,Sfp PPTase inh,Tau fibril ThT,Tau fibril FP,VDR inhibitor
N#Cc1cc(N)ccc1Sc1ccc(Cl)cc1,15.8µM*[quencher],-7.3%,-2.4%,-15.5%,-1.5%,-0.7%
CCCC(=O)N(c1ccc2oc(C)c(C(C)=O)c2c1)S(=O)(=O)c1ccc(C)cc1,-9.2%,.,.,-6.4%,-6.1%,-1.7%
CC/C=C\C[C@H](O)/C=C/C=C\C/C=C\C/C=C\CCCC(=O)O,-6.7%,.,19.3%,-3.2%,1.4%,8.3%
CCSc1ncc(Cl)c(C(=O)N(Cc2ccccc2Cl)C2CCS(=O)(=O)C2)n1 (centres undefined),-16.4%,.,.,-8.1%,-4.5%,15.0%
COc1cc(/C=N/Nc2nc(=O)[nH]nc2C)cc([N+](=O)[O-])c1O,-23.6%,2.9%,56.2µM*,14.1µM*,0.5%,-25.1%
CN(Cc1ccco1)C(=O)c1ccc2c(c1)N(Cc1ccccc1F)C(=O)c1ccccc1S2,-11.4%,.,.,-10.1%,3.3%,0.9%
Cc1c(C(=O)NC(C)CCc2ccccc2)cccc1[N+](=O)[O-] (centres undefined),-7.1%,11.9µM*,3.8%,0.0%,-3.2%,-4.7%
O=C(c1cc2ccccc2oc1=O)N(Cc1cccs1)CC1CCCO1 (centres undefined),-4.9%,-20.1%,19.7%,-4.4%,2.3%,22.3%
CCCNc1nc(-c2ccccc2)c(C(=O)OCC)cc1C#N,-20.4%,-3.5%,1.1%,-12.3%,7.9%,-16.8%
Cc1ccc(OCc2cc(C(=O)N(C)CC3CCOCC3)no2)cc1C,.,-4.7%,5.8%,.,.,-9.3%
Cn1c(=O)c(-c2ccc(Cl)cc2)nc2cnc(Oc3cccc(Cl)c3)nc21,.,.,11.8%,.,.,-13.8%
CCOc1ccc(OCC)c(Nc2ccc3cc(S(=O)(=O)N4CCCC4)ccc3n2)c1,?,.,.,-5.8%,?,-0.2%
CCS(=O)(=O)N1CCC(C(=O)Oc2ccc(Cl)cc2)CC1,.,26.7µM*,10.6%,.,.,-12.0%
c1ccc(-c2nnc(-c3ccccn3)c(-c3ccccn3)n2)nc1,9.4%,?,?,.,-1.6%,-8.1%
Cc1cc(N/C=C/C(=O)c2cccs2)ccc1F,-26.3%,-5.0%,-4.4%,?,-5.0%,-7.4%
OC(c1ccc(F)cc1)(C1CCCCC1)C(CN1CCOCC1)c1ccccc1 (centres undefined),.,10.6%,3.5%,.,.,-1.0%
CC(=O)N(c1ccc2oc(=O)sc2c1)S(=O)(=O)c1ccccc1,-15.9%,29.9µM*,8.91µM*,?,-10.5%,-26.7%
CCN(CC(=O)Nc1c(F)cccc1F)C(=O)C1(c2ccccc2)CC1,.,-15.4%,15.4%,.,.,10.1%
COC(=O)C1CCN(C2CN(Cc3ccccc3)S(=O)(=O)C2)CC1 (centres undefined),.,-13.8%,.,.,.,.
CS(=O)(=O)c1ccc(Cn2c3c(c4cc(F)cc(F)c42)CCC[C@H]3CC(=O)O)cc1,-11.6%,.,-8.5%,?,1.7%,25.1µM*
O=C1/C(=C\c2cc([N+](=O)[O-])ccc2O)SC(=S)N1Cc1ccc(Cl)cc1,.,-11.9%,?,.,.,?
COc1ccccc1Oc1nc2c(c(=O)n(Cc3ccccc3F)c(=O)n2C)n1C,?,-5.0%,8.91µM*,?,6.4%,1.4%
Cc1nc2c(O)cccc2c(=O)[nH]1,-8.3%,.,56.2µM*,-12.1%,-0.2%,-1.8%
COc1ccc(C(=O)NC(=S)Nc2ccc(S(=O)(=O)Nc3cc(OC)ncn3)cc2)cc1,.,-29.7%,5.4%,.,.,27.7%
CC[C@@]1(O)C(=O)OCc2c1cc1n(c2=O)Cc2cc3c(CN(C)C)c(O)ccc3nc2-1,-5.6%,5.97µM*,16.3%,?,-2.4%,-5.3%
SMILES,Tau fluor counter,PLK1 PBD block,Sfp PPTase inh,Tau fibril ThT,Tau fibril FP,VDR inhibitor
COCCCNC(=O)Cn1cc(C(C)=O)c2ccccc21,1.0%,-5.3%,15.5%,-0.3%,0.3%,-0.2%
Cc1ccc(N=Nc2c(N)n(-c3ccccc3)[nH]c2=O)cc1,10µM*[quencher],-2.0%,9.7%,3.16µM*,-2.2%,-13.0%
CC(C)(C)OC(=O)CN1C(=O)S/C(=C\c2ccc(-c3cccc(C(=O)O)c3)o2)C1=O,.,.,6.7%,.,.,.
COc1ccc(C2=NOC(C(=O)NCc3ccccn3)C2)cc1 (centres undefined),0.6%,26.7µM*,14.1%,-3.4%,5.0%,-5.2%
CCC(/C=C1\Sc2ccc(OC)cc2N1CCO)=C\c1sc2ccc(OC)cc2[n+]1CCO,0.398µM*[fluorescent],?,22.4µM*,1.12µM*,-13.2%,79.4µM*
COc1ccc(NC(=O)Nc2cccc(OCc3cc(=O)n4cccc(C)c4n3)c2)c(OC)c1,7.08µM*[quencher],.,.,?,?,10.3%
CO/N=C(\Cn1ncc(NC2CCCCC2)c(Br)c1=O)c1ccc(Cl)cc1,-5.6%,-1.8%,-12.0%,?,4.6%,-1.9%
COc1ccc(/C=C/C(=O)c2ccc3ccccc3c2O)cc1CN1CCOCC1,-22.8%,-5.3%,?,15.8µM*,-15.5%,-28.3%
COc1ccc(NC(=O)CN(C)C(=O)c2ccc(N3CCCCC3)c([N+](=O)[O-])c2)cc1,.,-3.0%,.,.,.,-4.7%
CCC(C)(C)NC(=O)c1ccc(Sc2nncn2C)c([N+](=O)[O-])c1,3.7%,-29.5%,6.5%,5.8%,2.3%,-6.8%
Cc1ccc(/C=N/n2c(-c3ccncc3)n[nH]c2=S)s1,2.7%,-16.4%,63.1µM*,3.4%,1.5%,-6.9%
N#CC1=C(S)N(c2ccc(F)cc2)C2(CCCCC2)NC1=O,-17.7%,-22.6%,20µM*,31.6µM*,28.2µM*,?
Cc1ccc(C)c(S(=O)(=O)Nc2ccc(O)c(C(=O)O)c2)c1,-2.5%,29.9µM*,13.2%,1.6%,-8.3%,?
CCCN(CCC)CC(O)Cn1cc(/C=C/C(=O)c2ccc(Br)cc2)c2ccccc21 (centres undefined),?,.,.,?,?,10.4%
O=C(Nc1ccc(S(=O)(=O)N2CCCC2)cc1)C1CC(=O)N(CCc2ccccc2)C1 (centres undefined),.,-6.1%,.,.,.,.
CNC(=O)c1cc2cc(OC)ccc2oc1=O,-5.9%,-1.6%,11.7%,-13.0%,0.0%,0.2%
COc1cccc(N2CCN(S(=O)(=O)c3cn(C)c(C)n3)CC2)c1,4.8%,.,.,10.7%,-10.1%,14.5%
CCOC(=O)c1c(NC(C)=O)sc2c(O)c(Br)cc(Br)c12,-29.2%,-10.5%,35.5µM*,?,-0.9%,-11.3%
CN1/C(=C\C=C2/SC(=S)N(CC(=O)O)C2=O)C(C)(C)c2ccccc21,?,112.5%,22.4µM*,3.98µM*,-10.6%,0.3%
C/C(=N/NC(=O)c1ccncc1)c1cc2ccc(O)cc2oc1=O,1.5%,11.9µM*,12.7%,?,5.7%,3.0%
COc1ccc(NC(=O)CN2C(=O)CSc3ccc(S(=O)(=O)N(C)C)cc32)cc1OC,-0.9%,.,.,1.4%,6.0%,4.2%
